In ChEMBL document CHEMBL1961873, “Compounds: GSK PKIS; Assays: Nanosyn kinase panel” (2012):

Tests used:
[1] = molecular target: CDK3/Cyclin E (Homo sapiens) (UniProt P24864+Q00526); details: at 1 µM;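 also: each figure is a mean percent inhibition of the CDK3/cyclin E complex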
[2] = molecular target: Cyclin-dependent kinase 4 (Homo sapiens) (UniProt P11802); details: at 0.1 µM
[3] = molecular target: Cyclin-dependent kinase 4 (Homo sapiens) (UniProt P11802); details: at 1 µM
[4] = molecular target: Cyclin-dependent kinase 5 (Homo sapiens) (UniProt Q00535); details: at 0.1 µM
Chain of Cyclin-dependent kinase 5 (Homo sapiens) (Q00535 whole entry, looked up): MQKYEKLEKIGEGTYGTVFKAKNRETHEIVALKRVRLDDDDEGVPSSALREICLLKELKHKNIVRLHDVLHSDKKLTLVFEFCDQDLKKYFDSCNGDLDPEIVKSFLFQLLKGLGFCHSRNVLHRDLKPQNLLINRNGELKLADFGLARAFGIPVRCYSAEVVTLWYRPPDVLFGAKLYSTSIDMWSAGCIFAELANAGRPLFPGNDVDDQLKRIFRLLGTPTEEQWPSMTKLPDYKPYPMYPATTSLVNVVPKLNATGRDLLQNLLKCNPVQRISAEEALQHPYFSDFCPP

[5] = molecular target: Cyclin-dependent kinase 5 (Homo sapiens) (UniProt Q00535); details: at 1 µM
[6] = molecular target: Cyclin-dependent kinase 6 (Homo sapiens) (UniProt Q00534); details: at 0.1 µM
Chain of Cyclin-dependent kinase 6 (Homo sapiens) (Q00534 whole entry): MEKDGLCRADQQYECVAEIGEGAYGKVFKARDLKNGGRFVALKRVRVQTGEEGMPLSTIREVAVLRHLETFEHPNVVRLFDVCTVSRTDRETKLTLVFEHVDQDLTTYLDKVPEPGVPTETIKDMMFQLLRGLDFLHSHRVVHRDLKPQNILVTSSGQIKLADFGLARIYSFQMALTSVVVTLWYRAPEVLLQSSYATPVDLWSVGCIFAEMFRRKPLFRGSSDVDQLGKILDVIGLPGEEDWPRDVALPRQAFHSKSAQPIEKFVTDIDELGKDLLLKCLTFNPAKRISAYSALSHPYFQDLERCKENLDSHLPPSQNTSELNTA

[7] = molecular target: Cyclin-dependent kinase 6 (Homo sapiens) (UniProt Q00534); details: at 1 µM
[8] = molecular target: Dual specificity protein kinase CLK2 (Homo sapiens) (UniProt P49760); details: at 0.1 µM
Chain of Dual specificity protein kinase CLK2 (Homo sapiens) (P49760 whole entry, looked up): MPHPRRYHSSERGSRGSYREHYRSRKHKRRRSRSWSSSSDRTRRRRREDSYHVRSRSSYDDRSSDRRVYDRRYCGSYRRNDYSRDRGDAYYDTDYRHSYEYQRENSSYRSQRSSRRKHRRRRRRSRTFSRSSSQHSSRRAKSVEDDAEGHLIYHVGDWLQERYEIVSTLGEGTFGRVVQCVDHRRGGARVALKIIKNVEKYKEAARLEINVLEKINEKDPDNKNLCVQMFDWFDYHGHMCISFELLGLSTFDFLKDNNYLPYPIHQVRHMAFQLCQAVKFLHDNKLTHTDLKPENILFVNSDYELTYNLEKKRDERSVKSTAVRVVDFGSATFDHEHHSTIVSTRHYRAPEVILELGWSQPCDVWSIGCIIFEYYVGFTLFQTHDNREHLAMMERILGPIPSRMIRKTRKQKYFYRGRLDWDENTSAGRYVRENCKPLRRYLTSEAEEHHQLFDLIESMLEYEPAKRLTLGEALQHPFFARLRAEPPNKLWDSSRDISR

[9] = molecular target: Dual specificity protein kinase CLK2 (Homo sapiens) (UniProt P49760); details: at 1 µM
[10] = molecular target: Dual specificity protein kinase CLK3 (Homo sapiens) (UniProt P49761); details: at 0.1 µM
Chain of Dual specificity protein kinase CLK3 (Homo sapiens) (P49761 whole entry, looked up): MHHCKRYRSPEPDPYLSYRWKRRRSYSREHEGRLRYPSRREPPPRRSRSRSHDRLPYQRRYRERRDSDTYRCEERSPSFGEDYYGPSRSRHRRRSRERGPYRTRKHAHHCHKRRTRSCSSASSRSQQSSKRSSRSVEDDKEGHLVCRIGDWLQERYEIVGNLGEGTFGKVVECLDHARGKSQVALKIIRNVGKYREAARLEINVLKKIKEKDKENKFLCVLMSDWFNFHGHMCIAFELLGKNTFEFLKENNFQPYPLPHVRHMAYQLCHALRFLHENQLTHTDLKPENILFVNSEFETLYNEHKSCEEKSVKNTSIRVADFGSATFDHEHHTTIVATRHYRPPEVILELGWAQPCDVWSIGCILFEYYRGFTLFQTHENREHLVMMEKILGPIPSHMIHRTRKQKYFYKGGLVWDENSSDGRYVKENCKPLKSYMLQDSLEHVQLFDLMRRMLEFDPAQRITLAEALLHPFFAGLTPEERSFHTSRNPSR

[11] = molecular target: Dual specificity protein kinase CLK3 (Homo sapiens) (UniProt P49761); details: at 1 µM
[12] = molecular target: Dual specificity tyrosine-phosphorylation-regulated kinase 1A (Homo sapiens) (UniProt Q13627); details: at 0.1 µM
[13] = molecular target: Dual specificity tyrosine-phosphorylation-regulated kinase 1A (Homo sapiens) (UniProt Q13627); details: at 1 µM
[14] = molecular target: Dual specificity tyrosine-phosphorylation-regulated kinase 1B (Homo sapiens) (UniProt Q9Y463); details: at 0.1 µM
Chain of Dual specificity tyrosine-phosphorylation-regulated kinase 1B (Homo sapiens) (Q9Y463 whole entry, looked up): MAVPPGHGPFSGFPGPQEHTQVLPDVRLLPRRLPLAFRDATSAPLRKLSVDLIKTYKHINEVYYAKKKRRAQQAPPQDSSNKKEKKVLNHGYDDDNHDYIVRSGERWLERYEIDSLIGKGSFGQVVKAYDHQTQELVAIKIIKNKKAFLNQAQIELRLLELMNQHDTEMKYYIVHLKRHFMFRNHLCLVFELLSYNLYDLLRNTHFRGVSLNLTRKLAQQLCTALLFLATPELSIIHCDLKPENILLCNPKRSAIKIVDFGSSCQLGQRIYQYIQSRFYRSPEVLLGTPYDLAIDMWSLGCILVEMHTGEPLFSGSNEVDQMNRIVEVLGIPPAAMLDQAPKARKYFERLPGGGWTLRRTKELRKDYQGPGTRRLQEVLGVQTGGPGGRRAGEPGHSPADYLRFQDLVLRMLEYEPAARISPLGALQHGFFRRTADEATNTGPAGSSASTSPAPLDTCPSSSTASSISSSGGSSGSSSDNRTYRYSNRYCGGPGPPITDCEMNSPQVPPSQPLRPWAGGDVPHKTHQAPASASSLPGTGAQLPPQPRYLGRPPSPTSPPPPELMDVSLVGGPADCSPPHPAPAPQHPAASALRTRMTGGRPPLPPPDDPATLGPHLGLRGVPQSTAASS

[15] = molecular target: Dual specificity tyrosine-phosphorylation-regulated kinase 1B (Homo sapiens) (UniProt Q9Y463); details: at 1 µM
[16] = molecular target: T1, Dual specificity tyrosine-phosphorylation-regulated kinase 2 (Homo sapiens) (UniProt Q92630); details: at 0.1 µM
T1 sequence (whole entry): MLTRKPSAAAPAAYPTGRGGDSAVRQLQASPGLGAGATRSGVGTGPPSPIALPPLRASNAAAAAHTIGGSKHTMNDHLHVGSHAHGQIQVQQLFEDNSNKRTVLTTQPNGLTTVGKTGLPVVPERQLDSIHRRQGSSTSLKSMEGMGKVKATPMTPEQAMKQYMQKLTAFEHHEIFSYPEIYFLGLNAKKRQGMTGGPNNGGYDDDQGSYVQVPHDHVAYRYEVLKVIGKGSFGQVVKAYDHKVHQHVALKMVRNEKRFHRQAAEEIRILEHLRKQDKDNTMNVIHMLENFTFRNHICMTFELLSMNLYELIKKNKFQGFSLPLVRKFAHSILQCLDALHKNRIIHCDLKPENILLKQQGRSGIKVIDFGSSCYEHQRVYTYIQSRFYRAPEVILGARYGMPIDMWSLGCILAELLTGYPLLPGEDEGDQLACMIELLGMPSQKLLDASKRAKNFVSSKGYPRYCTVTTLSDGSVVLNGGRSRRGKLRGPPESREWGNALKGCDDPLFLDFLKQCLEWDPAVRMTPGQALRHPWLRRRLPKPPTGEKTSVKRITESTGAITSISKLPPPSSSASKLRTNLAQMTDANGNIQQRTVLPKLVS

[17] = molecular target: T1, Dual specificity tyrosine-phosphorylation-regulated kinase 2 (Homo sapiens); details: at 1 µM
[18] = molecular target: Glycogen synthase kinase-3 alpha (Homo sapiens) (UniProt P49840); details: at 0.1 µM
Chain of Glycogen synthase kinase-3 alpha (Homo sapiens) (P49840 2-483 limits assumed): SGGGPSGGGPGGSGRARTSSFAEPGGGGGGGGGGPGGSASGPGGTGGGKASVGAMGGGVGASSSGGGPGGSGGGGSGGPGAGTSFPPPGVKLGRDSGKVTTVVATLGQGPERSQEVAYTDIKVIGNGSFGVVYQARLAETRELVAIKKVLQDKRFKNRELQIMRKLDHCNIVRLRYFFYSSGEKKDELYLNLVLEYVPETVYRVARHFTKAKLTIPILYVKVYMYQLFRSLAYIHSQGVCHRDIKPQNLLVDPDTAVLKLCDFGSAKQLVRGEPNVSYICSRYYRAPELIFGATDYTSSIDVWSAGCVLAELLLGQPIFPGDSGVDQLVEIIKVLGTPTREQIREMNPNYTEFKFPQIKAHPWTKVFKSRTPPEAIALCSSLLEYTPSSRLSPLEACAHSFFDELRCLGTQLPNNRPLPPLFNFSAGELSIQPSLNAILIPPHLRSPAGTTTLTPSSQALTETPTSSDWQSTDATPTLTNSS

[19] = molecular target: Glycogen synthase kinase-3 alpha (Homo sapiens) (UniProt P49840); details: at 1 µM
[20] = molecular target: Glycogen synthase kinase-3 beta (Homo sapiens) (UniProt P49841); details: at 0.1 µM;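 also: values are mean percent inhibition of GSK3B activity, from the GSK Published Kinase Inhibitor Set (PKIS) screening dataset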
Chain of Glycogen synthase kinase-3 beta (Homo sapiens) (P49841 whole entry, looked up): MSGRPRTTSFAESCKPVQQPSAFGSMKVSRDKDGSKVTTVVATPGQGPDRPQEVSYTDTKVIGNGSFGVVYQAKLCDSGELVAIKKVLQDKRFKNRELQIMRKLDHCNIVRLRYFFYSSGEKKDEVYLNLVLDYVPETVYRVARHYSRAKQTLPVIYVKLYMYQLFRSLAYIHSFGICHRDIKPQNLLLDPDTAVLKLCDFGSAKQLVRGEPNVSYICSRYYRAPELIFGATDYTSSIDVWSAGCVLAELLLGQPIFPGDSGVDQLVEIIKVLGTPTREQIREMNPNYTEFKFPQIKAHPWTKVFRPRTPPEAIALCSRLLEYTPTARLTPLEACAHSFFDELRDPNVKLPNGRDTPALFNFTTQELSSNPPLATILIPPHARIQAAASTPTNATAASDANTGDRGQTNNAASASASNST

Chain of Cyclin-dependent kinase 4 (Homo sapiens) (P11802 whole entry): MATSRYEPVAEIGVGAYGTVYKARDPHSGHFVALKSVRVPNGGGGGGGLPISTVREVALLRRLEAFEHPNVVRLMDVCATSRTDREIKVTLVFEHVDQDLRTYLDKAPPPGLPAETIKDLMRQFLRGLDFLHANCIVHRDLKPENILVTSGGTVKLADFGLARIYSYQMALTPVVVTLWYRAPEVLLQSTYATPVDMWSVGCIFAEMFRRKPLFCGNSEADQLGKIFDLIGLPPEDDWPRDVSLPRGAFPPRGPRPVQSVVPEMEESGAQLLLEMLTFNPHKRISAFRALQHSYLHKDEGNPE
Chain of CDK3/Cyclin E (Homo sapiens) (P24864 whole entry, looked up): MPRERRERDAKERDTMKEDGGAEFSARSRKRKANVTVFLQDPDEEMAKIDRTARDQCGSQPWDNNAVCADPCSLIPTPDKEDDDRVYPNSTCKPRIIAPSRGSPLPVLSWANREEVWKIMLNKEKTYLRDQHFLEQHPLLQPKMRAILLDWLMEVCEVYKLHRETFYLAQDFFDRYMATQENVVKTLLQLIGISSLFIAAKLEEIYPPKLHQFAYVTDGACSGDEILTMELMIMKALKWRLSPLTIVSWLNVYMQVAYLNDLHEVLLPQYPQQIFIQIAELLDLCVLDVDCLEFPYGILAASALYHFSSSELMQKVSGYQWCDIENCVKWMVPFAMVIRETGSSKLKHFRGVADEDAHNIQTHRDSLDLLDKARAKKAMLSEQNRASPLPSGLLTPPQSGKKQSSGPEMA
Chain of CDK3/Cyclin E (Homo sapiens) (Q00526 whole entry, looked up): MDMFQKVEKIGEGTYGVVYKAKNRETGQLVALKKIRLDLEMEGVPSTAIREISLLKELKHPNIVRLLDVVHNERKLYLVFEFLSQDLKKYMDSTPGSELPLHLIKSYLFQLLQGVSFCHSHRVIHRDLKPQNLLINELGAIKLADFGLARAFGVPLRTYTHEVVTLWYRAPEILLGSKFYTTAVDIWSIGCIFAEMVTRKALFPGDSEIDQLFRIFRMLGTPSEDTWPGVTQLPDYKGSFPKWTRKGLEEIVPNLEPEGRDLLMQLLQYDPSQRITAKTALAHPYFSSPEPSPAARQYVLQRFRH

Row | SMILES | inhibition [1] [%] | inhibition [2] [%] | inhibition [3] [%] | inhibition [4] [%] | inhibition [5] [%] | inhibition [6] [%] | inhibition [7] [%] | inhibition [8] [%] | inhibition [9] [%] | inhibition [10] [%] | inhibition [11] [%] | inhibition [12] [%] | inhibition [13] [%] | inhibition [14] [%] | inhibition [15] [%] | inhibition [16] [%] | inhibition [17] [%] | inhibition [18] [%] | inhibition [19] [%] | inhibition [20] [%]
1 | NS(=O)(=O)c1ccc(N/N=C2\C(=O)Nc3cccc(CCc4ccncc4)c32)cc1 | 63.6 | 14 | 29.4 | 19.4 | 38.5 | 36.6 | 56.2 | 0.9 | 4.17 | 0.97 | 1.36 | 1.69 | 4.28 | 1.6 | 6.1 | -0.67 | -1.25 | 49.5 | 68 | 34.1
2 | O=C(O[C@H]1CN[C@H](C#Cc2cc3ncnc(Nc4ccc5c(ccn5Cc5cc(F)ccc5F)c4)c3s2)C1)N1CCOCC1 | -2.16 | 2.17 | 1.93 | 1.09 | 0.14 | -1.14 | 1.5 | 1.29 | 0.52 | 1.27 | 1.89 | 2.29 | 4.73 | 0.4 | -1.92 | 3.27 | 2.77 | 3.38 | 6.08 | 1.76
3 | c1ccc(-c2n[nH]cc2-c2ccnc(-c3ccc(OCCn4ccnc4)cc3)c2)nc1 | 0.94 | 1.86 | 6.97 | 1.11 | 4.49 | 1.43 | 10 | 0.61 | 1.21 | 3.95 | 0.82 | 3.79 | 5.07 | 0.31 | 0.62 | -0.06 | 0.1 | 1.15 | 3.28 | 1.16
4 | FC(F)(F)CNc1nccc(-c2cnn3ncccc23)n1 | 11.2 | 2.33 | 10.8 | 3.62 | 22.9 | 0.9 | 3.37 | 5.19 | 51 | 0.47 | 2.91 | 14.6 | 60.1 | 16.1 | 59 | 2.04 | 14.3 | 3.64 | 7.01 | 2.33
5 | CCCNc1cccc(-n2ncc3c(N/N=C/c4ccncc4)ncnc32)c1 | 9.63 | 0.2 | 9.54 | 1.35 | 12.6 | 3.25 | 10.1 | 3.08 | 10.9 | 0.61 | 9.87 | 1.44 | 20.6 | 0.57 | 9.45 | 2.85 | 14.2 | 31.9 | 71.8 | 24
6 | COC(=O)Nc1nc2ccc(Oc3ccc(NC(=O)Nc4cc(C(F)(F)F)ccc4F)cc3)cc2s1 | -0.71 | 0.7 | 2.02 | 0.77 | 1.66 | 0.38 | 2.05 | 0.47 | 3.04 | 0.06 | 0.05 | 0.96 | 2.5 | 1.09 | 2.02 | -0.29 | 0.21 | 0.71 | 4.01 | -0.46
7 | CS(=O)(=O)CCNCc1ccc(-c2ccc3ncnc(Nc4ccc(OCc5ccccc5)cc4)c3c2)o1 | -0.81 | 1.16 | 2.98 | 0.58 | 2.07 | -1.55 | 1.12 | 0.03 | 0.73 | 0.41 | 0.48 | 1.93 | 4.22 | -0.07 | 1.88 | 5.3 | 2.62 | 2.32 | 3.44 | 1.65
8 | CCOc1ccc2c(-c3ccnc(Nc4cc(OC)cc(C(F)(F)F)c4)n3)cnn2n1 | 3.56 | 1.15 | 6.68 | 2.44 | 9.18 | 2.68 | 7.59 | 81.2 | 96.3 | 3.69 | 21.8 | 5.33 | 21.6 | 8.29 | 38.8 | 1.12 | 5.62 | 9.42 | 30.3 | 9.12
9 | CN1CCC(n2cnc(-c3ccc(F)cc3)c2-c2ccnc(NCCO)n2)CC1 | -0.43 | 2.07 | 2.04 | 0.67 | 0.7 | 3.75 | 2.73 | 1.02 | 2.41 | 3.29 | 3.15 | 3.36 | 3.78 | -0.1 | 1.43 | 2.57 | 3.9 | 3.17 | 5.09 | 3.17
